High-throughput results from PubChem BioAssay.
Shown are actives, neighbours in structure and some others; about 4.6% of the full set was active somewhere.
NALP3 yeast inh – NALP3 inhibition in yeast | Yeast reconstituted NLRP3/ASC/caspase-1, beta-gal luminescence, 24 h | inhibition, % at 10 µM | 330,000 tested, 0.39% active | AID 2825;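 active means inhibition of 50% or more; inactive means inhibition below 50%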;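 further: plate controls were induced DMSO wells for no effect and uninduced yeast grown without galactose for full effect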
SKKanGAS inh – SKKanGAS growth inhibition | S. pyogenes SKKanGAS, kanamycin growth, BacTiter-Glo, 6 h | 300,000 tested, 1.3% active | inhibition, % at 7.5 µM;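 active means mean replicate score, as percent of positive control median, at least 50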;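 further: strain carries kanamycin resistance gene driven by streptokinase promoter and grows in 40 µg/ml kanamycin; loss of luminescence reflects streptokinase promoter inhibition or plain growth inhibition; 0% = median of DMSO wells and 100% = positive control at its reference dose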
tim23-1 inh – inhibits growth of tim23-1 mutant yeast | S. cerevisiae tim23-1 growth, BacTiter-Glo luminescence, 24 h | inhibition, % at 20 µM | 330,000 tested, 1.3% active | AID 463212;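 active means growth inhibition of the mutant yeast at or above 50%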;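 further: temperature-sensitive mutant grown at 25 °C; plate controls were DMSO-treated mutant yeast for no effect and medium wells lacking yeast for full effect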
tim10-1 inh – growth inhibitors of tim10-1 mutant yeast; AID 463190; 330,000 tested, 2.2% active; inhibition, % at 20 µM; S. cerevisiae tim10-1 ts strain growth, BacTiter-Glo, 24 h;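 active means inhibition of at least 40%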;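 further: mutant grown at 25 °C; 0% = DMSO wells with yeast and 100% = wells holding no yeast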
TIM10 inh – inhibits growth of TIM10 yeast strain | S. cerevisiae TIM10 strain growth, BacTiter-Glo luminescence, 24 h | inhibition, % at 10 µM | 330,000 tested, 1.4% active;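 active means inhibition of 40% or more at the single tested concentration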;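 further: wild-type TIM10 isogenic control strain grown at permissive 25 °C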
tim10-1 conf – tim10-1 yeast growth inhibition, confirmed. shares compounds with tim10-1 inh. S. cerevisiae tim10-1 ts strain growth, BacTiter-Glo, 24 h. inhibition, % at 20 µM. 7,400 tested, 56% active;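 active means inhibition of yeast growth at or above a set limit in either of two repeat tests at 20 µM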;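 further: tim10-1 mutant grown at permissive 25 °C to find synthetic lethal compounds; 0% = DMSO yeast wells and 100% = medium wells without yeast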
TIM10 conf – confirmation of TIM10 yeast growth inhibitors; 4,600 tested, 63% active; inhibition, % at 10 µM; AID 463215; S. cerevisiae tim10 strain growth, BacTiter-Glo luminescence, 24 h; shares compounds with TIM10 inh;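 active means inhibition of yeast growth at or above a set limit in either of two replicates at 10 µM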;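 further: this counterscreen used the strain with wild-type TIM10; 0% = yeast with DMSO and 100% = medium wells lacking yeast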
The depositor's hits bear a star; x = no result given.

SMILES	NALP3 yeast inh	SKKanGAS inh	tim23-1 inh	tim10-1 inh	TIM10 inh	tim10-1 conf	TIM10 conf
CCOc1ccc(NC(=O)/C=C/c2ccccc2)c([N+](=O)[O-])c1	25	-13	7	11	-7	x	x
COc1cccc(-c2noc(C3CCCN(C(=O)Cc4ccccc4)C3)n2)c1 (configuration not stated)	-66	-17	39	40*	41*	36*	24
CN(C(=O)COC(=O)c1cccc(F)c1)c1ccccc1	18	0	31	27	-5	x	x
Cc1ccc(S(=O)(=O)CCC(=O)c2ccc(O)cc2O)cc1	-22	-1	48	54*	55*	47*	50*
O=C(N/N=C/c1cccc(OC(=O)c2ccco2)c1)c1ccc(F)cc1	13	-3	14	13	41*	x	32*
CCOC(=O)N1CCC2(CC1)C(C(=O)C13CC4CC(CC(C4)C1)C3)C2(C#N)C#N (configuration not stated)	-1	4	43	54*	63*	54*	45*
Cn1cc(-c2nc3ccccc3[nH]2)c2ccccc21	32	0	-10	41*	71*	27	-3
Cc1ccsc1C(=O)N/N=C/C=C/c1ccccc1[N+](=O)[O-]	24	4	49	48*	62*	48*	-19
CCOC(=O)CNC(c1ccccc1)c1cc(Br)ccc1NC(=O)CCN1CCOCC1 (configuration not stated)	45	-6	-13	45*	55*	40*	40*
Cc1ccc(C(C)C)c(OCc2ccc(C(=O)N/N=C/c3ccc(C(=O)O)cc3)cc2)c1	4	42	9	9	-6	x	x
O=C1c2cccc3c([N+](=O)[O-])ccc(c23)C(=O)N1c1ccc(Cl)cn1	-8	9	2	77*	74*	66*	89*
COc1ccccc1Nc1nc(N)nc(CN2CCN(Cc3ccccc3)CC2)n1	-3	-18	2	19	-2	x	x
O=C(Oc1ccc(Cl)c2cccnc12)c1cccc([N+](=O)[O-])c1	-6	27	29	19	1	x	x
COc1ccccc1CCC(=O)N(C)C1CCCN(Cc2ccccc2F)C1 (configuration not stated)	12	3	18	18	2	x	x
CCC(=O)NC(c1ccco1)c1cc(Cl)c2cccnc2c1O (configuration not stated)	-25	-6	46	40	1	28	x
O=C(Nc1ccc(Br)cc1)c1cccn1-c1ncc(C(F)(F)F)cc1Cl	17	18	47	47*	52*	43*	43*
Cc1nn(C)cc1S(=O)(=O)N1CCN(c2ccccc2F)CC1	2	5	11	10	10	x	x
CC1CCN(C(=O)C2CCC(C)(C(=O)O)C2(C)C)CC1 (configuration not stated)	17	-5	8	5	-3	x	x
O=C(CN1CCN(S(=O)(=O)c2ccc3ccccc3c2)CC1)Nc1ccc2c(c1)CCC2	15	3	27	44*	53*	46*	13
CC(C)S(=O)(=O)c1csc(NC(=O)Nc2cc(Cl)ccc2Cl)c1Cl	0	58*	21	42*	47*	28	41*
CC(C)C(OC(=O)c1nsc(Cl)c1Cl)C(=O)NC1CCCCC1 (configuration not stated)	16	9	27	10	22	x	x
Cc1ccc(NC(=O)C(c2ccccc2)N2CCN(CC(=O)N3CCOCC3)CC2)cc1Cl (configuration not stated)	19	x	20	8	7	x	x
CC(=O)Nc1ccc(S(=O)(=O)NCc2nc(-c3ccccc3C)no2)cc1	17	6	13	-2	3	x	x
CCN(CC(=O)Nc1cc(C)nn1-c1nc(C)cc(C)n1)Cc1ccccc1	9	32	29	44*	44*	19	-27
NS(=O)(=O)c1ccc(NC(=O)CSc2nc3ccccc3nc2N2CCOCC2)cc1	7	2	-7	-9	-2	x	x
SMILES	NALP3 yeast inh	SKKanGAS inh	tim23-1 inh	tim10-1 inh	TIM10 inh	tim10-1 conf	TIM10 conf
COc1ccc(C(=O)Nc2ccc(S(=O)(=O)N3CCCCC3)cc2)cc1	13	-1	43	48*	61*	64*	62*
O=c1c2ccccc2c(C=Nc2ccccc2O)c(O)n1-c1nccs1	6	-6	-2	6	-7	x	x
Cc1ccc(C(=O)N2CCN(S(=O)(=O)N3CCCCCC3)CC2)cc1	36	1	15	-15	-14	x	x
CC(C)CCNc1nc2c(c(=O)n(Cc3cccc(F)c3)c(=O)n2C)n1C	2	0	34	47*	46*	26	34*
Cc1nc(C)c(-c2csc(Nc3ccc(F)cc3)n2)s1	-9	3	45	48*	51*	43*	44*
Cc1ccc2c(c1)Oc1ccc(NC(=O)CCl)cc1C(=O)N2	-26	-17	44	43*	50*	30*	33*
CC(C)Cc1nc2oc3c(N4CCN(CCO)CC4)ncnc3c2c2c1CCCC2	4	-1	33	52*	44*	37*	20
O=C(Nc1ccc(F)cc1)C1CCN(S(=O)(=O)c2cccc3nonc23)CC1	6	12	-4	-4	5	x	x
O=C(CCNC(=O)c1ccc(Br)cc1)Nc1nccs1	1	0	-13	-1	-44	x	x
FC(F)(F)c1cccc(NC(=S)NNC(=S)Nc2cccc(C(F)(F)F)c2)c1	13	101*	40	47*	54*	29	54*
CCn1nc(C)cc1-c1nnc(Sc2ncc([N+](=O)[O-])s2)n1C	24	51*	8	66*	50*	72*	55*
CCC(C)Nc1ncnc2c1cnn2Cc1ccc(Cl)cc1 (configuration not stated)	15	-3	36	43*	7	28	x
CSc1ccc(CN(C)C(=O)c2cccc(S(=O)(=O)N3CCN(Cc4ccccc4)CC3)c2)cc1	19	-4	21	23	11	x	x
CCC[C@@H](CN[C@@H](CNC)[C@H](C)CC)NCC1CCC(C(C)(C)C)CC1 (some centres not stated)	31	1	-26	1	8	x	x
CC1=NN(c2ccccc2)C(=O)/C1=C\C=C1\N(C)c2ccccc2C1(C)C	37	-1	-2	-9	-18	x	x
COC(=O)c1cc(N2C(=O)C3C(C2=O)C2(C)C=CC3(C)O2)ccc1Cl (configuration not stated)	-13	-7	18	53*	83*	76*	90*
